Several values for one entry are separate records, joined by “and”; a condition that tells them apart may be missing. Identical values can stand only once. Results filed as inconclusive are left out. Activity calls are given as the source filed them. Unless noted, calls come from the whole dose curve; as a rule, active = well fitted curve in either direction with a large enough effect (not every such curve was filed as active); inconclusive = small, poorly fitted or top-dose-only effect, or another doubt; inactive = flat fitted curve, though single readings scatter.
Assays:
[1] = AP1 Signaling Pathway (AID 357); conditions: ME-180 AP-1-bla reporter, EGF-induced, beta-lactamase ratio, 5 h; note: % is set by controls: 0 for no effect and ±100 for the full control effect
How it was run: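 AP-1-bla ME-180 cells with beta-lactamase reporter under AP-1 response element, stimulated with EC50 EGF; compounds titrated, 5 hours at 37 degrees Celsius. CCF4 read at 460/530 nm ratio; positive and negative modulators judged by AC50.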

[2] = target: Cytochrome P450 1A2 (Homo sapiens) (UniProt P05177); experiment: p450-cyp1a2 (AID 410; calls by dose curve; note: potency is the fitted concentration of half-maximal effect;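 for activity change, negative = inhibition: -100% = full effect of reference inhibitor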); conditions: recombinant CYP1A2, luciferin-ME demethylation, luminescence; series mostly up to 57 µM
Cytochrome P450 1A2 (Homo sapiens), sequence (P05177 whole entry, looked up): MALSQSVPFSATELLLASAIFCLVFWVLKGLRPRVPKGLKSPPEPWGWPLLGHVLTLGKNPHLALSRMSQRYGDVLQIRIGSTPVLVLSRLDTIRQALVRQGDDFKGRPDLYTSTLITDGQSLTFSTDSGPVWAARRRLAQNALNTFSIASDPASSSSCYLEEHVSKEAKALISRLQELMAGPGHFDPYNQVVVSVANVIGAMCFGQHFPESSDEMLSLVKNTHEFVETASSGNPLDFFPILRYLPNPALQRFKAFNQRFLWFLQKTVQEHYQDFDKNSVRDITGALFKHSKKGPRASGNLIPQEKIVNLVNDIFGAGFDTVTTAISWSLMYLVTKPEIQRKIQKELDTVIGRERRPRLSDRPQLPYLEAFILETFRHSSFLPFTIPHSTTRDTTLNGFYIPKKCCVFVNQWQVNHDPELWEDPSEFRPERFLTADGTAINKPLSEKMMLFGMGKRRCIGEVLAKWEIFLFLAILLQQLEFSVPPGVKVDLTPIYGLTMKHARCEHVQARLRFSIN
How it was run: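 Inhibition was calculated relative to 57 uM furafylline (full inhibition). The reaction used human CYP1A2 at 20nM with Luciferin-ME at its Km, 100uM, driven by an NADPH-regenerating system for 60 min at room temperature.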

[3] = NFAT Signaling Pathway (AID 444); conditions: Jurkat NFAT-bla M1, carbachol, beta-lactamase ratio, 5 h;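 note: carbachol stimulus at about its EC50 of 1 µM final; % is set by controls: 0 for no effect and ±100 for the full control effect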
How it was run: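 Jurkat cells with NFAT-driven β-lactamase reporter and co-expressed M1 receptor, stimulated with carbachol (final 1 uM, ~EC50), compound titration, 5 h at 37 °C. CCF4 loaded 1 h at RT; 460/530 nm ratio gave %activity and AC50.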

[4] = Stat Signaling Pathway (AID 446); conditions: ME-180 (cervical carcinoma) SIE beta-lactamase reporter, IL-6 stimulated, 5 h;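 note: ME-180 cervical cancer cells given 40 pM IL-6 alongside compound; SIE-controlled beta-lactamase reporter measured as 460/530 nm FRET emission ratio; % is set by controls: 0 for no effect and ±100 for the full control effect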
How it was run: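 IL-6/STAT signaling read in ME-180 cells via an SIE beta-lactamase reporter. Stimulus was 40 pM IL-6 (its AC50) for 5 hrs, so both activation and inhibition register.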

[5] = target: Mitogen-activated protein kinase 10 (Mus musculus) (UniProt Q61831); experiment: JNK3 AlphaScreen Assay (AID 530); conditions: JNK3 lysate, c-Jun phosphorylation; series mostly up to 57.1 µM;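 note: kinase came from lysate of stimulated human HepG2 cells; signal reports phosphorylation of biotinylated GST-cJun 1-79 at Ser73 with 10 µM ATP; % is set by controls: 0 for no effect and ±100 for the full control effect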
How it was run: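 qHTS format: compounds tested as titrations against IL-1beta/TNF-alpha-activated HepG2 lysate JNK3 with biotin-GST-cJun substrate and 10 uM ATP at room temperature. Loss of anti-phospho-cJun AlphaScreen signal indicates inhibition.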

[6] = target: 3',5'-cyclic-AMP phosphodiesterase 4B (Homo sapiens) (UniProt Q07343); experiment: qHTS Assay for Inhibitors of PDE-IV (AID 607; active = well fitted activation curve with a large enough effect in the main read-out, with a control signal flat, not every such curve was filed as active; note: % of control where 0% means no effect); conditions: HEK293 ACTOne CNG channel cells, membrane potential fluorescence; series mostly up to 22.9 µM
3',5'-cyclic-AMP phosphodiesterase 4B (Homo sapiens), sequence (Q07343 whole entry, looked up): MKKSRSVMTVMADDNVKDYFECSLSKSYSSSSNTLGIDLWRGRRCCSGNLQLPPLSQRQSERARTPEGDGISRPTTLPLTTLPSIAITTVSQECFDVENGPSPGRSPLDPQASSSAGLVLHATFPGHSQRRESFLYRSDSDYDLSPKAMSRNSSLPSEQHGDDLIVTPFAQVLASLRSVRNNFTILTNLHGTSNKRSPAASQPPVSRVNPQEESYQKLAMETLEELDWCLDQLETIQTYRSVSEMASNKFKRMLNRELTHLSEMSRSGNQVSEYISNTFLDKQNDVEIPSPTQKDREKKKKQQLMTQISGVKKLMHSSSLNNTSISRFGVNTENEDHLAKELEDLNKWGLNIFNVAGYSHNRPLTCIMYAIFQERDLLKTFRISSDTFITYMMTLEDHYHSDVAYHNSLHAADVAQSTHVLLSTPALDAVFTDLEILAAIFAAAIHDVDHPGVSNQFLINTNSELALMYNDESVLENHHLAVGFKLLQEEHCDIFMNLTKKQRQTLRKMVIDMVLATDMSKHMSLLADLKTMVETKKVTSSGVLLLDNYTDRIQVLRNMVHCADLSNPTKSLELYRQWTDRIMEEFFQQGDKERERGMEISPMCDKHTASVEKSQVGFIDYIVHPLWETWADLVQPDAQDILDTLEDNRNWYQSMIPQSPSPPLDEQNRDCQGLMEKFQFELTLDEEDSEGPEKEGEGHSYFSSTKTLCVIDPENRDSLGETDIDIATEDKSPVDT
How it was run: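 Live HEK293 cells with a modified cyclic nucleotide-gated (CNG) channel report intracellular cAMP via membrane-potential dye fluorescence (ex 535/em 590 nm). Endogenous PDE-IV was targeted. Compounds were tested at up to 22.9 uM final; RO 20-1724 100 uM served as control.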

[7] = target: Pyruvate kinase (Leishmania mexicana) (UniProt Q27686); experiment: qHTS Validation Assay for Inhibitors of Leishmania Mexicana Pyruvate Kinase (AID 945; active = well fitted curve in the direction sought with a large enough effect; an effect the other way counts as inactive or inconclusive;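 note: 0% = DMSO only neutral control wells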); conditions: purified L. mexicana pyruvate kinase, enzyme activity, E451W mutant enzyme; series mostly up to 57.5 µM
Pyruvate kinase (Leishmania mexicana), sequence (Q27686 2-499 E452W): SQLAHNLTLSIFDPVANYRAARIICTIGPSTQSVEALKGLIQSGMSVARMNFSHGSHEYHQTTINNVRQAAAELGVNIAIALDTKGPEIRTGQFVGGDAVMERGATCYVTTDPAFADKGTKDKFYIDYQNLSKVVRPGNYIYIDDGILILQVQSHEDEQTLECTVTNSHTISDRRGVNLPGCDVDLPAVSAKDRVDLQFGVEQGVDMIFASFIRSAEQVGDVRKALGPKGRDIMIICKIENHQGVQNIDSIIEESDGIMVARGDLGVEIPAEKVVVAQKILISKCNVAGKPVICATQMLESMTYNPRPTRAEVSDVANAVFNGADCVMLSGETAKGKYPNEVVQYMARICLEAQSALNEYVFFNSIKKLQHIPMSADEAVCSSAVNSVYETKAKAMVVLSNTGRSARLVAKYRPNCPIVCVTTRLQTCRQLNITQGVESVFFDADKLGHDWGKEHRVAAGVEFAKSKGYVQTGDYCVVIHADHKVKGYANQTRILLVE
How it was run: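 Eight-point qHTS titrations in triplicate, data normalized to DMSO neutral control. Reaction: 0.2 nM LmPYK E451W mutant, 0.5 mM PEP, 0.1 mM ADP, 7 mM MgCl2, pH 7.2, one hour at room temperature; luminescent ATP detection.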

[8] = target: Pyruvate kinase PKM (Homo sapiens) (UniProt P14618); experiment: qHTS Assay for Activators of Human Muscle Pyruvate Kinase (AID 954; active = well fitted curve in the direction sought with a large enough effect, not every such curve was filed as active;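 note: 0% = uninhibited enzyme and -100% = no enzyme or full thiadiazolimine inhibition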); conditions: purified human muscle pyruvate kinase, luciferase-coupled luminescence, 1 h; series mostly up to 57.5 µM
Pyruvate kinase PKM (Homo sapiens), sequence (P14618 whole entry, looked up): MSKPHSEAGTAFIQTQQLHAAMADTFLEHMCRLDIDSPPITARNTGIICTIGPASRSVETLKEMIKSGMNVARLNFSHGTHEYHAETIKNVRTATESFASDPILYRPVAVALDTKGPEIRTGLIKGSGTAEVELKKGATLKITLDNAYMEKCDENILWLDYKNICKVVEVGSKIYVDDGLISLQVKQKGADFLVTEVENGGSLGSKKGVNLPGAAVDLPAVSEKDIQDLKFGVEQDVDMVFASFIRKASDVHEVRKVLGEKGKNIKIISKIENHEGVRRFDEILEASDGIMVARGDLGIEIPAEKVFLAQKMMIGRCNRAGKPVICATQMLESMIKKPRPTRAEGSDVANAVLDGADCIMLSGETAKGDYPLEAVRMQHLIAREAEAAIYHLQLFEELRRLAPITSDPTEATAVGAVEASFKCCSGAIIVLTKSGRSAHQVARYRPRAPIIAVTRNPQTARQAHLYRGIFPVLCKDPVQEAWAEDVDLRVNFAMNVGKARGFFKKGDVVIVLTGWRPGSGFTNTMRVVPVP
How it was run: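 Enzyme was run at intermediate activity so both inhibitors and activators could be detected. ATP formed from ADP and PEP by 0.1 nM human PKM2 during a 1 h room-temperature incubation was quantified by coupled luciferase luminescence.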

[9] = target: Alpha-galactosidase A (Homo sapiens) (UniProt P06280); experiment: Counterscreen for Glucocerebrosidase Inhibitors: qHTS Assay for Human alpha-Galactosidase at pH 4.5 (AID 992; active = well fitted curve in the direction sought with a large enough effect; an effect the other way counts as inactive or inconclusive; note: 0% is about no effect); conditions: purified enzyme, fluorogenic substrate; series mostly up to 76.9 µM
Alpha-galactosidase A (Homo sapiens), sequence (P06280 whole entry, looked up): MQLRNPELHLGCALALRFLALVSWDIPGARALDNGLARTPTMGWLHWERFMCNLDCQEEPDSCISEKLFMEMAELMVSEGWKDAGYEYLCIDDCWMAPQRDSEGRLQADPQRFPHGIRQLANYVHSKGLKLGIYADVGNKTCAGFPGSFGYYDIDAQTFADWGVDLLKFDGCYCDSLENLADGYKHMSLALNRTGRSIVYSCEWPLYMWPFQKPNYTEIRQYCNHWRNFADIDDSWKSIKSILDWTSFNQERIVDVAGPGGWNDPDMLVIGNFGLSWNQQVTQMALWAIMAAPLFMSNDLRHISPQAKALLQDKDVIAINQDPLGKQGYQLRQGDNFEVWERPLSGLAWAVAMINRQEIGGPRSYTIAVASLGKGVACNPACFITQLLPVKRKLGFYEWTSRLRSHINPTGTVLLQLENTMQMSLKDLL
How it was run: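 Read-out is 4-methylumbelliferone fluorescence (365 nm excitation, 440 nm emission) after a pH 10 NaOH/glycine stop. Reactions held 2 nM enzyme and 80 uM substrate at pH 4.5 for 20 min at room temperature.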

[10] = target: alpha-glucosidase (Oryza sativa, rice) (UniProt Q653V4); experiment: Counterscreen for Glucocerebrosidase Inhibitors: qHTS Assay for Rice alpha-Glucosidase at pH 5.0 (AID 997; active = well fitted curve in the direction sought with a large enough effect; an effect the other way counts as inactive or inconclusive;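 note: 0% = full activity with enzyme and -100% = basal without enzyme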); conditions: rice alpha-glucosidase enzyme activity; series mostly up to 76.9 µM
How it was run: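 Rice alpha-glucosidase (4 nM final) with 400 uM 4-methylumbelliferyl-alpha-D-glucopyranoside in citrate buffer pH 5.0, 20 min at room temperature, stopped at pH 10; fluorescence 365/440 nm, compounds 0.7 nM–77 uM, AC50 from Hill fits.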

[11] = qHTS Assay for Lipid Storage Modulators (AID 1519; calls by dose curve); conditions: Drosophila S3 cells, BODIPY lipid droplet/cell ratio, laser cytometry, cells loaded with oleic acid; for activity change, negative = inhibition: at 25.7 µM (top of the series)
How it was run: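 Cells seeded at 5,000 per well were treated with compounds over a concentration series and loaded with oleic acid (400 uM, as added). Lipid droplet fluorescence (488 nm excitation, 500-530 nm channel) was read by laser-scanning cytometry and normalized to 20 uM Triacsin C.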

[12] = target: ATP-dependent 6-phosphofructokinase (Trypanosoma brucei brucei) (UniProt O15648); experiment: qHTS Assay to Find Inhibitors of T. brucei phosphofructokinase: hit validation (AID 492961; active = well fitted curve in the direction sought with a large enough effect; an effect the other way counts as inactive or inconclusive); conditions: T. brucei PFK, ADP-Glo luminescence; series mostly up to 24.3 µM
ATP-dependent 6-phosphofructokinase (Trypanosoma brucei brucei), sequence (O15648 whole entry, looked up): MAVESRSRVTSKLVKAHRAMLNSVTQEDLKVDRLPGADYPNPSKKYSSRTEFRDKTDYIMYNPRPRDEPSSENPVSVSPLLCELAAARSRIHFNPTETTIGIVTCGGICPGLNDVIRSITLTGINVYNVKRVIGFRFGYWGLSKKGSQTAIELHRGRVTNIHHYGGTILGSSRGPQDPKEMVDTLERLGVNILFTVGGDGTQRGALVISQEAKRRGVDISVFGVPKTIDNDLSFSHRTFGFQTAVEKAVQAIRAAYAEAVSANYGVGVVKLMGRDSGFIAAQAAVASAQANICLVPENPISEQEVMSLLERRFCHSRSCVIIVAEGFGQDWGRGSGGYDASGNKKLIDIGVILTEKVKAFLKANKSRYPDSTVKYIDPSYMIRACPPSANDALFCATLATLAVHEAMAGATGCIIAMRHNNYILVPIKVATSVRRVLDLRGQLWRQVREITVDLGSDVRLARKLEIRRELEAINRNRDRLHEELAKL
How it was run: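 Inhibition of parasite PFK is measured as reduced ADP formation, quantified via luciferase after ATP depletion. Assay used 0.1 mM ATP, 0.5 mM F6P, 1.25 nM enzyme, 45 min incubation.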

[13] = target: Ubiquitin carboxyl-terminal hydrolase 1 (Homo sapiens) (UniProt O94782); experiment: Inhibitors of USP1/UAF1: Pilot qHTS (AID 504865; active = well fitted curve in the direction sought with a large enough effect; an effect the other way counts as inactive or inconclusive;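 note: rhodamine fluorescence freed from ubiquitin-rhodamine substrate followed over time; top concentration of the series differs between compounds; % is set by controls: 0 for no effect and ±100 for the full control effect; nearly all actives have a fitted effect of over 35% in size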); conditions: purified USP1/UAF1, Ub-rhodamine cleavage fluorescence; series mostly up to 54.9 µM
Ubiquitin carboxyl-terminal hydrolase 1 (Homo sapiens), sequence (O94782 whole entry, looked up): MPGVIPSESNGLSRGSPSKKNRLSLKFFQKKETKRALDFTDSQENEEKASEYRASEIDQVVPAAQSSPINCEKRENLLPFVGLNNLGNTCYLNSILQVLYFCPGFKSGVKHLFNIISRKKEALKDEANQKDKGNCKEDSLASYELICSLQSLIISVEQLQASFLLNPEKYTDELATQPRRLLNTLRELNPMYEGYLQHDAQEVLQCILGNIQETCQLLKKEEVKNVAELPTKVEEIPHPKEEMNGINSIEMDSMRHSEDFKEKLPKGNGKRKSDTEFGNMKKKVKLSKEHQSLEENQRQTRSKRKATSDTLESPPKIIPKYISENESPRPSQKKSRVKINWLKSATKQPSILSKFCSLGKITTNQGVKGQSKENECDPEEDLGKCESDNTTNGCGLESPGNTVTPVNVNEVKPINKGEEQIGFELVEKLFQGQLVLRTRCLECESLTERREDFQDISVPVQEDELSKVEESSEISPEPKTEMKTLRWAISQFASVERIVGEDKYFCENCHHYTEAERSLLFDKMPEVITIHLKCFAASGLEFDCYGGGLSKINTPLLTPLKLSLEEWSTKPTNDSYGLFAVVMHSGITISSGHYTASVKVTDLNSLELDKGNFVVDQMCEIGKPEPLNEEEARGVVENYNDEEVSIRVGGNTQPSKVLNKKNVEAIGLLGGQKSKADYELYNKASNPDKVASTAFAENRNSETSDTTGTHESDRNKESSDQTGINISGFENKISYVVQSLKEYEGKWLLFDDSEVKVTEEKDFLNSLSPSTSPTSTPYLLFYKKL
How it was run: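 USP1/UAF1 complex at 1 nM preincubated 15 min at room temperature with compound, then Ub-Rho substrate added at 150 nM final. Fluorescence (480/540 nm) read kinetically in 50 mM HEPES pH 7.8, 0.5 mM EDTA, 1 mM TCEP, 0.1 mg/ml BSA, 0.01% Tween-20.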

[14] = target: Luciferin 4-monooxygenase (Photinus pyralis) (UniProt P08659); experiment: Biochemical firefly luciferase enzyme assay for NPC (AID 624030; active = well fitted curve in the direction sought with a large enough effect; an effect the other way counts as inactive or inconclusive;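 note: purified P. pyralis luciferase at 10 nM with luciferin and ATP substrate; 0% = DMSO and -100% = full luciferase inhibition by PTC124 control; nearly all actives have a fitted effect of over 70% in size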); conditions: purified P. pyralis luciferase, luminescence, 5 min; series mostly up to 58.6 µM
How it was run: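 Purified P. pyralis luciferase at 10 nM in 50 mM Tris Acetate (final), luminescence read within 5 minutes of enzyme addition to compounds. Activity normalised to PTC124 versus DMSO; concentration-response curves classed by r2, magnitude and activity.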

[15] = qHTS profiling for inhibitors of Plasmodium falciparum proliferation (AID 504749; active = well fitted curve in the direction sought with a large enough effect; an effect the other way counts as inactive or inconclusive; note: potency is the fitted concentration of half-maximal effect; nearly all actives have a fitted effect of over 60% in size); conditions: P. falciparum in erythrocytes, SYBR Green DNA, 72 h
How it was run: (§1)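 Readout was DNA-dye fluorescence from lysed cultures, ex 485/em 535 nm. Parasitized red cells had grown 72 h with compound; data scaled between 0.29 uM artemisinin and DMSO wells and corrected using vehicle-only plates.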

[16] = system: AS120; experiment: as above; conditions: P. falciparum in erythrocytes, SYBR Green DNA, 72 h; series mostly up to 28.7 µM
How it was run: as §1

[17] = system: CP250; experiment: as above; conditions: P. falciparum in erythrocytes, SYBR Green DNA, 72 h; series mostly up to 12.8 µM
How it was run: as §1

[18] = target: Glucocorticoid receptor (Homo sapiens) (UniProt P04150); experiment: GR-GFP Redistribution (AID 450;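 active = compounds whose dose series gives a full or clear partial fitted curve of increased nuclear translocation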; note: potency is the fitted concentration of half-maximal effect); conditions: U2OS GR-GFP nuclear translocation, laser cytometry, 2 h
Glucocorticoid receptor (Homo sapiens), sequence (P04150 whole entry, looked up, the tested form may be a part): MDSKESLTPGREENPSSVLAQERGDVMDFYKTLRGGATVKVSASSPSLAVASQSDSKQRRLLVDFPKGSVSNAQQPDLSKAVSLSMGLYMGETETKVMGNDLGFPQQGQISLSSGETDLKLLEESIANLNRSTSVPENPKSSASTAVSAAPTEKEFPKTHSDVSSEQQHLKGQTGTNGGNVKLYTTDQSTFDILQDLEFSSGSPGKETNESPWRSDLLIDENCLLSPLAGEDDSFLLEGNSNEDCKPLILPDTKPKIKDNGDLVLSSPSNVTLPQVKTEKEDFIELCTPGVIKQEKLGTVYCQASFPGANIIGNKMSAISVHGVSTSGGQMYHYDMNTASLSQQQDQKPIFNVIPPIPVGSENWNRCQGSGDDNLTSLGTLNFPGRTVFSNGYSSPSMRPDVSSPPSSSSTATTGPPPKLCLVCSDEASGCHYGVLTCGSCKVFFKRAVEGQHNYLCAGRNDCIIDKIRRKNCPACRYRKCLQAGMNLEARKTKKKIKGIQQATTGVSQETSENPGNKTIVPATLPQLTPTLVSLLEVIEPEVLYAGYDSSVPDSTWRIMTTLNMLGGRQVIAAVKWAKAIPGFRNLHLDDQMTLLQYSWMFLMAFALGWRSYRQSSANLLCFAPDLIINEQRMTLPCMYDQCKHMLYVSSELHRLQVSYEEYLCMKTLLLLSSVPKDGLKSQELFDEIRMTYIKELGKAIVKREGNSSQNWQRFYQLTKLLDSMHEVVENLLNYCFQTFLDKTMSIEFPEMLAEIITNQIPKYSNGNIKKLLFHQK

[19] = target: Glucocorticoid receptor (Homo sapiens) (UniProt P04150); experiment: GR-EFC Redistribution (AID 451; calls by dose curve; note: potency is the fitted concentration of half-maximal effect); conditions: CHO-K1 GR-EFC translocation, beta-gal luminescence, 2 h
How it was run: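 CHO-K1 cells expressing nuclear EA and GR-ED fragments of b-gal; compounds titrated up to 46 uM final, 2 h at 37 C. GR nuclear translocation read as complemented b-gal luminescence after 1 h RT detection.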

[20] = measured here: cell count channel max response
[21] = measured here: lipid channel max response

NC(=O)c1cc[n+](CC2=C(C(=O)O)N3C(=O)[C@@H](NC(=O)[C@H](c4ccccc4)S(=O)(=O)[O-])[C@@H]3SC2)cc1
-10.2%: max response [11, 20]
inactive: activity change, negative = inhibition ([1]; at 17.2 µM (top of the series)) 2.93% | activity change, negative = inhibition ([1]; at 38 µM (top of the series)) -7.21% | Potency [2] | activity change, negative = inhibition ([3]; at 17.2 µM (top of the series)) 5.18% | activity change, negative = inhibition ([3]; at 38 µM (top of the series)) 3.09% | activity, negative = inhibition ([4]; at 17.2 µM (top of the series)) 0.394% | activity, negative = inhibition ([4]; at 38 µM (top of the series)) 0.148% | Potency [5] | Potency [6] | outcome [7] | outcome [8] | outcome [9] | outcome [10] | activity change, negative = inhibition [11] -1.52% | outcome [12] | Potency [13] | outcome [14]
active: Potency ([15]; parasite line A) 3.55 µM | Potency ([15]; parasite line B) 3.55 µM | Potency [16] 3.16 µM | Potency [17] 3.98 µM
-11.3%: max response [11, 21]

O=C(O)CNC(=O)[C@@H](CS)Cc1ccccc1
-2.84%: max response [11, 20]
inactive: activity change, negative = inhibition ([1]; at 17.2 µM (top of the series)) 1.14% | activity change, negative = inhibition ([1]; at 38 µM (top of the series)) -1.37% | Potency [2] | activity change, negative = inhibition ([3]; at 17.2 µM (top of the series)) 3.12% | activity change, negative = inhibition ([3]; at 38 µM (top of the series)) -2.03% | activity, negative = inhibition ([4]; at 17.2 µM (top of the series)) 14.5% | activity, negative = inhibition ([4]; at 38 µM (top of the series)) 26.3% | Potency [18] > 46 µM and > 20.6 µM | Potency [19] > 46 µM and > 20.6 µM | Potency [5] | Potency [6] | outcome [7] | outcome [8] | outcome [9] | outcome [10] | activity change, negative = inhibition [11] -1.09%
-4.92%: max response [11, 21]

C=CCc1ccccc1OC[C@H](O)CNC(C)C
inactive: activity change, negative = inhibition ([1]; at 17.2 µM (top of the series)) 12.5% | activity change, negative = inhibition ([1]; at 38 µM (top of the series)) 11.9% | activity change, negative = inhibition ([3]; at 17.2 µM (top of the series)) -2.1% | activity change, negative = inhibition ([3]; at 38 µM (top of the series)) -5.09% | activity, negative = inhibition ([4]; at 7.69 µM (top of the series) unless noted) 5.89% [at 17.2 µM] | Potency [5] | Potency [6] | outcome [7] | outcome [8] | outcome [9] | outcome [10] | activity change, negative = inhibition [11] 0.0029% | Potency [13]
active: Potency [2] 7.94 µM and 3.16 µM
-3.45%: max response [11, 21]
-4%: max response [11, 20]

O=C(C1CCCCC1)N1CC(=O)N2CCc3ccccc3[C@@H]2C1
inactive: activity change, negative = inhibition ([1]; at 17.2 µM (top of the series)) 6.31% | activity change, negative = inhibition ([1]; at 38 µM (top of the series)) -5.21% | activity change, negative = inhibition ([3]; at 17.2 µM (top of the series)) 3.18% | activity change, negative = inhibition ([3]; at 38 µM (top of the series)) -8.74% | activity, negative = inhibition ([4]; at 17.2 µM (top of the series)) -1.88% | activity, negative = inhibition ([4]; at 38 µM (top of the series)) -0.96% | Potency [18] > 46 µM and > 20.6 µM | Potency [19] > 46 µM and > 20.6 µM | Potency [5] | Potency [6] | activity change, negative = inhibition [11] 1.99% | outcome [12] | Potency [13] | outcome [14]
3.5%: max response [11, 20]
8.95%: max response [11, 21]
active: Potency [2] 12.6 µM and 10 µM
